The text below walks through data of PubChem BioAssay AID488920 (Sanford-Burnham Center for Chemical Genomics, 2010).

Activity calls are given as the source filed them. Rule as the data show it: active = IC50 below about 3 µM; inactive = the rest.

The assay can be described thus: luminescent readout interference, potency – biochemical, luminescence, artefact control for SENP inhibitor project, dose response (AID 488920). Conditions: luminescence interference counterscreen, spectral interferers.
For the compound `CCN(CC)c1ccc(/C=N/NC(=O)c2ccoc2C)c(O)c1`, the IC50 – broadly, the midpoint of a concentration-inhibition curve – was 2530 nM (active).

For the compound `Cc1ccc(C(=O)NNc2cc(N3CCCC3)nc(N3CCCC3)n2)cc1`, the IC50 was > 5000 nM (inactive).

For `O=C1/C(=C/c2ccc([N+](=O)[O-])cc2)CCc2ccccc21`, the IC50 is 884 nM (active).

In the case of `Cc1ccc(/C=C/c2nc3ccccc3c(=O)[nH]2)cc1`, the IC50 is 403 nM (active).

On to `Cn1c(-c2ccccc2)cc2onc(-c3ccccc3)c2c1=O`, for which the IC50 was 607 nM (active).

Consider `O=C(O)c1ccc2cc(-c3ccccc3)[nH]c2c1`, for which the IC50 was 471 nM (active).

With `CCn1c(O)c(N=Nc2ccc3ccccc3n2)c2ccccc21`, the IC50 was 2910 nM (active).

`Cc1cc(C)nc(Nc2nc(-c3ccccc3)cs2)n1`: the IC50 was 865 nM (active).
